Source: PubChem BioAssay (National Center for Advancing Translational Sciences (NCATS))
D2 antag: antagonists of human D2 dopamine receptor | HEK293 TREx D2 cells, calcium flux, dopamine EC80 | inhibition, % at 10 µM | hit rate 2% among 340,000 | AID 485344; in the data active = inhibition above about 30%; inactive = below that, where a call was filed; note: 0% is about no effect
Target sequence (P14416 whole entry, looked up): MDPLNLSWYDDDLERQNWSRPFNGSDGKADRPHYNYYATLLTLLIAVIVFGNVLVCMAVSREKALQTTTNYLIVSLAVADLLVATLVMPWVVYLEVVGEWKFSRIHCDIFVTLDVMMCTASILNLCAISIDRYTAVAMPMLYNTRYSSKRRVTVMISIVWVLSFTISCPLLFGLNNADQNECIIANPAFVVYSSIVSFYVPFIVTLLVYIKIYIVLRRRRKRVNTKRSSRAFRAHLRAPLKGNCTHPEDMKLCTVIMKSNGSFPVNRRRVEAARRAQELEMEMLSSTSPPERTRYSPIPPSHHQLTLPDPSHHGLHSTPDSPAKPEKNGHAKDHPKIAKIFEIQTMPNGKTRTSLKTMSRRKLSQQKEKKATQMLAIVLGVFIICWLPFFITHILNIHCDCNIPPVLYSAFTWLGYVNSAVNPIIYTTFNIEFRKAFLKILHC
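Tetracycline-induced HEK293 T-REx cells expressing D2 force-coupled to calcium signalling were dye-loaded, exposed to compound for 180 s, then challenged with an EC80 of dopamine; calcium flux was followed kinetically for a further 180 s.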
D2 ag-1: activates the human D2 dopamine receptor; P14416; HEK293 T-REx D2 cells, calcium flux agonist mode; activation, % at 2 µM; hit rate 0.53% among 340,000;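 active = activation over 3 SD above normal in the single-dose calcium agonist read, cut at about 30% in these data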; note: 0% is about no effect
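Agonism scored from kinetic calcium signal (1 read/sec, 180 s) following compound pin transfer, after a 10 s baseline. Cells: HEK293 Trex line expressing inducible D2 receptor coupled to calcium, dye-loaded after overnight culture at 30 C.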
D2 PAM-1: positive allosteric modulators of human D2 dopamine receptor; P14416; DiscoveRx D2 beta-arrestin cells, luminescence, 90 min; 100% = 57 uM dopamine signal; potentiation, % (test concentration not listed); hit rate 0.23% among 360,000; in the data active = potentiation above about 50%; inconclusive = mostly about 30% to 49%
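PathHunter D2 cells, attached overnight at 37 deg C, received compound in DMSO plus dopamine at EC20 (50 nM final) for 90 min at 37 deg C. Beta-arrestin recruitment was read as luminescence after 1 h with detection reagent at ambient temperature.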
D2 PAM-2: positively modulates the human D2 dopamine receptor allosterically; potentiation, % at 10 µM; hit rate 0.34% among 340,000; HEK293 T-REx D2, calcium flux, EC20 dopamine potentiation; P14416; AID 485347;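 active = potentiation over 3 SD above the plate norm, cut at about 30% in these data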; note: 0% is about no effect
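Using a no-wash calcium dye in inducible, force-coupled HEK293 Trex cells expressing D2, we tracked fluorescence each second for 180 s after compound, then for 180 s after EC20 dopamine to detect augmented signalling.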
D2 ag-2: human D2 receptor agonism in beta-arrestin assay | P14416 | AID 624465 | hit rate 0.084% among 360,000 | activation, % (no concentration beside the values) | DiscoveRx PathHunter D2 beta-arrestin, luminescence, 90 min; 100% = 57 uM dopamine signal; in the data active = activation above about 40%; inconclusive = between about 15% and that limit
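DiscoveRx PathHunter D2 beta-arrestin cells (2,100/well) attached overnight, then compound-stimulated 90 min at 37 C in HBSS/10 mM HEPES/0.1% Tween-20 buffer; beta-galactosidase complementation read by luminescence after 1 h at ambient temperature. Dopamine 57 uM final (EC100) as control.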
* hit, by the source's call; ? = inconclusive; . = no result shown. A selection: hits, their analogues and other compounds. The true share with any hit is near 2.4%.

SMILES	D2 antag	D2 ag-1	D2 PAM-1	D2 PAM-2	D2 ag-2
NC(=O)[C@@H]1[C@@H]2C(=O)N(c3ccc(F)cc3)C(=O)[C@@H]2[C@H]2C=Cc3ccccc3N21	-15	1	-10	12	-4
c1ccc(Cn2nnc3c(N4CCc5ccccc54)ncnc32)cc1	-18	1	-20	36*	-1
C1CCC(NC2=NCCO2)CC1	.	.	-9	.	-1
Cn1c(NCCO)nc2c(c1=O)C1(CCCCC1)Cc1ccccc1-2	68*	2	-15	-8	-6
O=C(CCC(=O)c1ccc(F)cc1)Nc1cc(Cl)cc(Cl)c1	39*	0	-24	-16	-5
COc1ccccc1-n1c(SCC(=O)N2CCOCC2)nc2cccnc21	60*	0	-3	-5	-4
Cc1ccc2c(c1)NC(=O)C(CC(=O)NCCN(C)C)O2 (centres undefined)	-24	1	-5	-2	-7
CC1CCN(CCCNC(=O)CCc2nnc3n(CCc4ccccc4)c(=O)c4ccccc4n23)CC1	61*	0	-19	3	-2
COc1ccc(C(=O)Nc2cccc(NC(=O)c3ccc(OC)c(OC)c3)n2)cc1OC	-4	-1	85*	5	5
CCCN1CCN(CCCNC(=O)c2cc3c(=O)[nH]c4ccc(C)cc4c3s2)CC1	43*	-1	-10	-7	-3
CCOC(=O)C1CCN(C/C=C/c2ccccc2)CC1	-22	-1	-2	-7	-3
Cc1c(C(=O)OCC(=O)c2c(N)n(CC(C)C)c(=O)n(C)c2=O)oc2ccccc12	20	2	-4	0	0
Oc1ccc(/C=N/N2CCCCC2)cc1O	.	.	-11	-3	44*
CCCCCCn1c(=O)[nH]c2nc3cc(N)ccc3nc2c1=O	32*	85*	60*	3	6
CCOC(=O)N1CCC(NC(=O)CCCN2C(=O)CSc3ncccc32)CC1	32*	0	9	5	0
O=C(CSc1cccc(C(F)(F)F)c1)NC(=O)c1ccccc1	0	-2	-13	-7	-2
O=C(Cn1cncn1)c1ccccc1	1	1	-2	-1	0
CC(C)(C)c1nn(-c2ccccc2)c2nc(Cl)c(C=O)cc12	32*	-1	-1	4	3
Cc1ccc(S(=O)(=O)N(C)Cc2ccccc2)cc1C(=O)N1CCCCC1	-11	1	-15	-2	-4
Cc1cc(C(=O)OC(C)C(=O)Nc2nc(-c3ccccc3)cs2)c(C)o1 (centres undefined)	-8	-1	3	28	-1
CCOc1ccc(C(=O)NCCC2=CCCCC2)cc1OCC	38*	-1	-23	-30	2
CCOC(=O)Nc1ccc2c(c1)nc(CN1CCCCC1)n2C	31*	0	.	-26	.
COc1ccc(Cl)cc1NC(=O)NCC1CCN(C(=O)OC(C)(C)C)CC1	95*	-1	-16	-33	-8
CCOc1ccc(NC(=NCc2ccc3c(c2)OCO3)SC2CC(=O)N(c3ccccc3)C2=O)cc1 (centres undefined)	-8	1	-3	31*	-4
CCCN1C2CCCC1CC(NC(=S)Nc1ccc(OC)cc1)C2 (centres undefined)	-10	0	-7	-4	-19
SMILES	D2 antag	D2 ag-1	D2 PAM-1	D2 PAM-2	D2 ag-2
CCCC(c1nnnn1CS(=O)(=O)c1ccc(C)cc1)N1CCN(c2ccc(F)cc2)CC1 (centres undefined)	59*	1	-12	.	-3
O=S(=O)(c1ccc(N=C2NN=C(c3cc(F)ccc3F)CS2)cc1)N1CCOCC1	18	0	15	30*	-3
CCOC(=O)C1CCN(C(=O)CN(c2ccc(Cl)c(C(F)(F)F)c2)S(C)(=O)=O)CC1	-4	0	-16	15	-3
O=C(NC1CCCC1)c1ccc2nc(-c3ccco3)c(-c3ccco3)nc2c1	33*	-1	26	-7	7
CCc1ccc(NC(=O)N(CCN2CCOCC2)C2CCN(C(C)=O)CC2)cc1	-6	1	4	-2	-4
Cc1ccc(NC(=S)N2CCN(Cc3ccccc3)CC2)cc1	-13	0	-9	.	2
CCN(CCN(C)C)C(=O)C1CCN(S(=O)(=O)c2c(C)noc2/C=C/c2ccccc2F)CC1	-8	1	-3	-13	-3
CC(C)Oc1ccc(CNC(=O)c2cnc3sc(N4CCCC4)nn3c2=O)cc1	.	3	.	-4	.
COCC1CCCN(Cc2cn(-c3ccccc3F)nc2-c2cc(C)sc2C)C1 (centres undefined)	41*	2	-19	-17	-4
CS(=O)(=O)Oc1ccc2c(c1)O/C(=C\C=C\c1ccccc1)C2=O	38*	3	-3	-3	3
Cc1ccc(C(=O)C2CCN(CC(=O)N3CCN(c4ccc(F)cc4)CC3)CC2)cc1	51*	0	-13	-14	1
Cc1nnc(SCC(=O)NCc2ccco2)n1Cc1ccccc1	.	.	-15	.	-1
Cc1ccc(-c2nn(-c3ccccc3)cc2CNCc2ccccc2)cc1	51*	0	-21	-38	2
O=C(NC(=O)c1ccccc1O)c1ccc(C(F)(F)F)cc1	.	.	-3	.	-12
Cc1ccc(-n2ncc3c(N4CCCC4)ncnc32)c(C)c1	11	1	-13	-4	-3
COc1cccc(-c2nc(NCC3CCCO3)c3ccccc3n2)c1O (centres undefined)	4	1	10	15	-2
CN(C)c1cc(Nc2ccc(O)cc2)c([N+](=O)[O-])c2nonc12	-6	-2	-4	9	-7
O=C(Nc1ccc2c(c1)C(=O)NC2=O)c1ccc(S(=O)(=O)N2CCCC2)cc1	31*	0	0	-15	0
Clc1ccc(OCCCN2CCc3ccccc3C2)c(Br)c1	64*	-1	-68	-24	-3
O=C(O)c1ccccc1-c1ccc(/C=c2\sc3nc4cc(Br)cnc4n3c2=O)o1	-5	0	-7	-5	-2
CC(C)Oc1cccc(-c2cc(C(=O)N3CCN(c4ncccn4)CC3)c3ccccc3n2)c1	2	0	.	8	.
CCOC(=O)C1=C(COC(=O)C(CC)c2ccccc2)NC(=O)NC1C (centres undefined)	8	0	-2	30*	0
COc1ccc(C2=C(C)C(=O)N(Cc3ccc(C(=O)NCc4ccc(C)cc4)cc3)S2(=O)=O)cc1	.	.	.	3	.
CN(C)S(=O)(=O)c1cccc(NC(=O)CCNC(=O)Nc2ccccc2)c1	.	.	-4	.	-1
CCCCS(=O)(=O)CC(COc1ccccc1)OC(=O)c1ccccc1 (centres undefined)	35*	1	-6	1	-3
COc1cc(CCC(=O)Nc2cccc(S(=O)(=O)N(C)C)c2)cc(OC)c1OC	39*	0	-5	5	-3
CC(=O)N(Cc1ccc(Br)cc1)c1ccccc1C(=O)O	6	0	-9	9	-5
